A number with no mark means an inactive call. The source made the active and inactive calls.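 The calls were made as follows: active = mean inhibition above 46.5%, the solvent-only control mean plus 3 SD; inactive = the rest.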

Sequence of Nuclear receptor coactivator 2 (Homo sapiens) (Q15596 whole entry, looked up, the tested form may be a part): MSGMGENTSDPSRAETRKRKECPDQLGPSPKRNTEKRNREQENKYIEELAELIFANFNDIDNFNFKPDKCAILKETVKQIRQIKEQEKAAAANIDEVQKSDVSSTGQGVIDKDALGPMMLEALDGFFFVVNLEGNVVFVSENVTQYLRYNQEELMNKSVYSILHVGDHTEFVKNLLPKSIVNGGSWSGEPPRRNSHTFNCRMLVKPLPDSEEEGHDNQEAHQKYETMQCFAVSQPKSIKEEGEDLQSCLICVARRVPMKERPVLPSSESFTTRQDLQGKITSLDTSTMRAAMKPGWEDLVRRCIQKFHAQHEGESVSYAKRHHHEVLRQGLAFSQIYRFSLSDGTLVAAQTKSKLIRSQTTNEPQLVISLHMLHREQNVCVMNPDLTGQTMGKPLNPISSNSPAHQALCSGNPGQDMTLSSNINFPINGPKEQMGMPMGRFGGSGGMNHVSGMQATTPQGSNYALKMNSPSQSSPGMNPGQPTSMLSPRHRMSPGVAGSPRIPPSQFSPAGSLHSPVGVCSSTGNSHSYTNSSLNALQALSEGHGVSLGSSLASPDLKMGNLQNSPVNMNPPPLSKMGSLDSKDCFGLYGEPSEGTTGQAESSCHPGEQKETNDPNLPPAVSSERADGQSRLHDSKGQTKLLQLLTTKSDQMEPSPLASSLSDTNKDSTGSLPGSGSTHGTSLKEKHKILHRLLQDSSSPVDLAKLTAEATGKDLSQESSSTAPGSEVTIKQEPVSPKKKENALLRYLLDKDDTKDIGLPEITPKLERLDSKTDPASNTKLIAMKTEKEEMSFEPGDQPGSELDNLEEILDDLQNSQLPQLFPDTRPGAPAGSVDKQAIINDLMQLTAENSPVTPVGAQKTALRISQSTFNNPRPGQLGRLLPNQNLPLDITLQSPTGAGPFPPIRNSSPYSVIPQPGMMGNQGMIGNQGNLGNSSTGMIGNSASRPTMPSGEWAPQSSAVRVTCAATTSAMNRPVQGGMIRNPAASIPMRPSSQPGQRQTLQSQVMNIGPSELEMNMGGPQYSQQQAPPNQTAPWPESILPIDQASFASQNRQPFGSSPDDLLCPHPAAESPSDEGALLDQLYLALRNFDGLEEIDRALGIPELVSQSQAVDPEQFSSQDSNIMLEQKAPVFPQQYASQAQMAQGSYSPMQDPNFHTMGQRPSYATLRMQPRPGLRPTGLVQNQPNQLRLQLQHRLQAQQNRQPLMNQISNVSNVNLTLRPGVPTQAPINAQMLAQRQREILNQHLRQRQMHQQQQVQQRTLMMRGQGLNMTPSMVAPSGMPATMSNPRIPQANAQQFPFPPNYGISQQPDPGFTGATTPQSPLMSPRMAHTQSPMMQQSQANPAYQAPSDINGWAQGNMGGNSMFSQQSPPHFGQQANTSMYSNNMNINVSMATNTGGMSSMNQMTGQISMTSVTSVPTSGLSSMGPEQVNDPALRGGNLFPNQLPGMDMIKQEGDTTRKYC

The assay has as its target Nuclear receptor coactivator 2 (Homo sapiens) (UniProt Q15596). The assay can be described thus: SRC2 coactivator transcriptional activity inhibitors, confirmation, cell-based, luminescence, HEK293, triplicate (AID 652008).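 Also: 0% = DMSO-treated cells and 100% = Gossypol at 36 µM.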 As to conditions: HEK293 GAL4-SRC2 luciferase reporter, at 8.9 µM, stronger effect = higher value. A general note: In a reporter assay the amount or activity of a reporter protein is the signal.
For `CCCCCCCCN1C(=O)[C@H](CC(=O)NCCCC)C[C@@]2(C(=O)OCC)CCCC=C12`, the inhibition (in general, the relative decrease from the control value, in per cent) is -0.38%. As to `CC1=CC(C)(C)Nc2ccc(OC(=O)c3cccnc3)cc21`, the inhibition is 39.7%. On to `CCCCc1ccc(N/C(N)=N/c2nc(C)cc(C)n2)cc1`, for which the inhibition is 32.1%.

As for `COc1ccccc1/C=C/C(=O)c1cc(Br)ccc1OC(=O)c1ccco1`, the inhibition was -2.06%. As for `CCOC(=O)[C@]12CCC=C1N(CCC1=CCCCC1)C(=O)[C@H](CC(=O)N1CCC(c3ccccc3)CC1)C2`, the inhibition was -24.7%. In the case of `COc1ccc(CNC(=O)C2CCCN(Cc3nc(-c4cccc(C)c4)oc3C)C2)cc1` (configuration not stated), the inhibition was 0.33%. For `O=C1C=CC2C3C(=O)N(c4ccccc4)C(=O)C3C1N2Cc1ccccc1` (configuration not stated) the value was 65.9% (active).

Source of the values: PubChem BioAssay.
